Assay: probe aNOTCH2 binding on compound microarray – biochemical, small-molecule microarray, 635/667 nm fluorescence, primary screen (AID 1121);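 further: score merges feature fluorescence read at 667 nm with its signal to noise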
Settings: higher = more signal

Row | SMILES | composite z-score
1 | [N-]=[N+]=NCc1ccccc1[C@H]1OC(c2ccc(OCCCO)cc2)=N[C@@]1(Cc1ccccc1)C(=O)NCC(O)CO (stereo not given in full) | -0.0013
2 | NC(=O)NCC#Cc1ccc2c(c1)[C@]1(C(=O)N2)[C@H](c2ccccc2OCCO)N2[C@H](c3ccccc3)[C@H](c3ccccc3)OC(=O)[C@H]2[C@@H]1C(=O)N1CCCCCCC1 | 0.813
3 | CC(C)(C)OC(=O)CC[C@@]1(C(N)=O)N=C(c2ccc(OCCCO)cc2)O[C@@H]1c1ccccc1N=[N+]=[N-] | -0.0241
4 | C=CCC(OC(C)=O)[C@@H]1[C@@H](N(Cc2ccc(-c3cccc(C(F)(F)F)c3)o2)C(=O)Cc2ccc(OC)cc2)c2cc(OCCCO)ccc2N1C(=O)Cc1ccc(OC)cc1 (stereo not given in full) | -0.193
5 | CCOC(=O)C1=CC[C@@H](c2cccc(Cl)c2)N(S(=O)(=O)c2ccc(C)cc2)[C@H]1c1ccc(C#N)cc1 | 0.0747
6 | Cc1ccc(F)cc1S(=O)(=O)N[C@@H]1CCN(Cc2ccc(C(F)(F)F)cc2)C1 | -0.173
7 | C/C=C/[C@H](CCn1cc([C@H](O)c2ccccc2)nn1)[Si](C)(C)c1ccc(OC)cc1 | -0.181
8 | COCC1C2CC[C@H]3C(OCc4ccc(F)cc4C(F)(F)F)OC[C@]4(C)[C@H]3C2=C(CN4C(=O)OC(C)(C)C)[C@H](C)C1COC (stereo not given in full) | 0.214
9 | C=C(/C(=C/C[C@@H](OC(=O)c1ccncc1)c1ccc(CO)o1)c1cc(C(=O)OC)ccc1OC)C(C)C | -0.109
10 | O=C1O[C@@H](c2ccccc2)[C@@H](c2ccccc2)N2[C@@H](c3ccc(O)cc3)[C@]3(C(=O)Nc4ccccc43)[C@@H](C(=O)N3CCCCCCC3)[C@H]12 | 0.464
